Data on 13 sequences can be found in paper PMC5700166.

Holding throughout (experiment): protein-binding microarray (PBM); PBM: ~300 nM protein, 6 mM HEPES pH 7.8, 80 mM KCl, 0.5 mM EDTA, 0.5 mM EGTA, 6% glycerol, 35 ng/ul poly-dIdC, 1% milk, 1 h, room temperature; Ap Aiptasia and Nv Nematostella (sea anemones) / Co Capsaspora / Aq Amphimedon (sponge) / Dm Drosophila / Hu human; RHD is the Rel homology domain; high values mean tight binding
Holding throughout (conditions): dsDNA, one strand shown

Assay [1] addresses T1, GST-Ap-NF-kB RHD (Exaiptasia pallida (Aiptasia), UniProt A0A913YAJ5 2-422).
T1 sequence: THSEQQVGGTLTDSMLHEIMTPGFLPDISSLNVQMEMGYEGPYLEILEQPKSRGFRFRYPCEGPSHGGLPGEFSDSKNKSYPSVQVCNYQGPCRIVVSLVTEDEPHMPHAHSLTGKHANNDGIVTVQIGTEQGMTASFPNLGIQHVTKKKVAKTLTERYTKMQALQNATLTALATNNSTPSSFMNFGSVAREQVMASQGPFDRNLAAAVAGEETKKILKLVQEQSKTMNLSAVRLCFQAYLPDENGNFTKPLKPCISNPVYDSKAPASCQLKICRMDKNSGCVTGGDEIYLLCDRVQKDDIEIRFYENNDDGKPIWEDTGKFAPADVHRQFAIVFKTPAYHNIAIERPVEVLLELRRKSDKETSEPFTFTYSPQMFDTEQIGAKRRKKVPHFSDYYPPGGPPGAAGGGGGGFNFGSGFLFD

For assay [2], the target named is T2, GST-Nv-NF-kB (Cys allele) (Nematostella vectensis, UniProt E5G601 2-411).
T2 sequence: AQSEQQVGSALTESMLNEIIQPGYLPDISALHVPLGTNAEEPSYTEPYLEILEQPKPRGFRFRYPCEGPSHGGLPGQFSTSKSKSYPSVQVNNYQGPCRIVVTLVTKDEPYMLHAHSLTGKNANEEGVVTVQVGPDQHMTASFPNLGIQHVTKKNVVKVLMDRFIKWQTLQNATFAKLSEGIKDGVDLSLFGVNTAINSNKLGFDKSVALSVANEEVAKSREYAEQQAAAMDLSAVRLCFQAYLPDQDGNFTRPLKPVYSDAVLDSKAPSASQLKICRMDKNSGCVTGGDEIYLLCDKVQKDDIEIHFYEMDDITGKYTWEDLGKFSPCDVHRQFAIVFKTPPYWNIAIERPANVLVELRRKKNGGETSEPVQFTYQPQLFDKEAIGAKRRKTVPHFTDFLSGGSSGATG

Assay [3] deals with T3, GST-Nv-NF-kB (Ser allele) (Nematostella vectensis, UniProt A7UNT2 2-411).
T3 sequence: T2 sequence with Q21R, C66S, S207N, E215Q, V217A, E225K, A268E, D399E

Assay [4] concerns the target T4, GST-Dm-Relish (Drosophila melanogaster, UniProt Q94527 99-473).
T4 sequence: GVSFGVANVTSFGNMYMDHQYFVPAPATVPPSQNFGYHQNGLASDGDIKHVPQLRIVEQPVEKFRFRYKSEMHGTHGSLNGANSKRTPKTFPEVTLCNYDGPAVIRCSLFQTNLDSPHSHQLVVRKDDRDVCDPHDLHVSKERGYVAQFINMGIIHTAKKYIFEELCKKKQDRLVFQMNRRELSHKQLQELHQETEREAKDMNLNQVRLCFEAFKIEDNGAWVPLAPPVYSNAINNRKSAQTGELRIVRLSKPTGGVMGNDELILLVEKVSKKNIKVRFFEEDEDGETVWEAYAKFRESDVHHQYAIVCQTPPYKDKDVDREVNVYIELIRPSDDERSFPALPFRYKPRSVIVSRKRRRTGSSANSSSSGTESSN

Assay [5] addresses T5, GST-Aq-NF-kB (Amphimedon queenslandica, UniProt A9Y5G7 2-389).
T5 sequence: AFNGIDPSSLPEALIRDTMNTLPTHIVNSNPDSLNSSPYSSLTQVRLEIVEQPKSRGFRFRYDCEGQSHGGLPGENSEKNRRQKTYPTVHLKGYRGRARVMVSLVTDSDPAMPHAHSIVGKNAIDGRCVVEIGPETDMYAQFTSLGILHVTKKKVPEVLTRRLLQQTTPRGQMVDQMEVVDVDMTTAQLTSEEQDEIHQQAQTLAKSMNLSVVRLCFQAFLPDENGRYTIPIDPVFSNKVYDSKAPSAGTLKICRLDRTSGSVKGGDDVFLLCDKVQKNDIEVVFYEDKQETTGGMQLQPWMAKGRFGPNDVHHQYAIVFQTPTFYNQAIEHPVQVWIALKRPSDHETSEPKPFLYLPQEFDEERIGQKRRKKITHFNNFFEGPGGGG

Assay [6] concerns the target GST-Hu-p50 (Homo sapiens, UniProt P19838 7-356).
Assay [7] deals with T6, GST-Co-NF-kB (Capsaspora owczarzaki, UniProt F1ARL5 200-546).
T6 sequence: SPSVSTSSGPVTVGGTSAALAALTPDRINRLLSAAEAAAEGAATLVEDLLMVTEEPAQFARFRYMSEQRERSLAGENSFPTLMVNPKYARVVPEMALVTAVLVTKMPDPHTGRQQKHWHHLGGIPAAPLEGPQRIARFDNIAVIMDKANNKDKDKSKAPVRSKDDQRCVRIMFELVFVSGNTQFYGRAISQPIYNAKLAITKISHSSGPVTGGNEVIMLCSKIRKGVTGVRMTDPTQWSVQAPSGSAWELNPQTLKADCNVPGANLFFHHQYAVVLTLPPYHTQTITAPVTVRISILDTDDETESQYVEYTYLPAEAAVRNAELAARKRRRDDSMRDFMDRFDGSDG

Changes are numbered by the printed parent chain.

Chain of GST-Hu-p50 (P19838 7-356): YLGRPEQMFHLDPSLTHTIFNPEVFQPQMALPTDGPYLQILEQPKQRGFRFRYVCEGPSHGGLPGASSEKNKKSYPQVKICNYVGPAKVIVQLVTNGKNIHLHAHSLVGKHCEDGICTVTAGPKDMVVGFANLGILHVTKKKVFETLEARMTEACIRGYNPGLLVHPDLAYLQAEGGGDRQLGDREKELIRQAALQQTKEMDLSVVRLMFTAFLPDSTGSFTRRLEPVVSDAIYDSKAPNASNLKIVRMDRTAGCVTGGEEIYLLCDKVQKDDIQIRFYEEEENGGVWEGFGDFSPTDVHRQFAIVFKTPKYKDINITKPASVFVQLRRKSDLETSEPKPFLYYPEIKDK

Consider “CCGATTAACATCAGGGACTTCTATGATGTTAATCGGGTCTTGATTCGCTTGACGCTGCTG”, for which the binding signal in assay [1] was found to be 5.47 z-score; in assay [2], 6.35 z-score; in assay [3], 7.05 z-score; in assay [4], 3.93 z-score; in assay [5], 5.24 z-score; in assay [6], 5.28 z-score.

Turning to “CCGATTAACATCACGCAAATCCCTGATGTTAATCGGGTCTTGATTCGCTTGACGCTGCTG”, the binding signal in assay [1] is 2.1 z-score; in assay [2], 1.61 z-score; in assay [3], 1.22 z-score; in assay [4] it was 1.24 z-score; in assay [5] it was 2 z-score; in assay [6], 1.33 z-score.

Turning to “CCGATTAACATCAGAAAAGTACCTGATGTTAATCGGGTCTTGATTCGCTTGACGCTGCTG”, the binding signal amounted to 3.82 z-score in assay [1]; 6.4 z-score in assay [2]; 9.87 z-score in assay [3]; 8.45 z-score in assay [4]; 4.69 z-score in assay [5]; 6.05 z-score in assay [6].

On to “CCGATTAACATCAAGGTGTTTCCTGATGTTAATCGGGTCTTGATTCGCTTGACGCTGCTG”, for which the binding signal in assay [1] was 1.56 z-score; in assay [2] it was 1.48 z-score; in assay [3], 1.39 z-score; in assay [4] it was 1.91 z-score; in assay [5], 2.48 z-score; in assay [6], 3.43 z-score.

“CCGATTAACATCAGATCCCCCCCTGATGTTAATCGGGTCTTGATTCGCTTGACGCTGCTG”: the binding signal in assay [1] worked out at 8.16 z-score; in assay [2] it was 5.56 z-score; in assay [7], 6.72 z-score; in assay [4], 5.21 z-score; in assay [5], 5.39 z-score; in assay [6], 5.36 z-score.

As to “CCGATTAACATCAGGGACTTCACTGATGTTAATCGGGTCTTGATTCGCTTGACGCTGCTG”, the binding signal in assay [1] came to 3.82 z-score; in assay [2], 4.27 z-score; in assay [3], 4.08 z-score; in assay [4], 7.9 z-score; in assay [5], 5.14 z-score; in assay [6], 4.12 z-score.

As to “CCGATTAACATCAGGAAATCACCTGATGTTAATCGGGTCTTGATTCGCTTGACGCTGCTG”, the binding signal in assay [1] came to 2.81 z-score; in assay [2] it was 3.51 z-score; in assay [3], 3.89 z-score; in assay [4] it was 7.51 z-score; in assay [5], 4.87 z-score; in assay [6] it was 5.42 z-score.

“CCGATTAACATCAAACTCCCCCGTGATGTTAATCGGGTCTTGATTCGCTTGACGCTGCTG”: the binding signal in assay [1] was 6.89 z-score; in assay [2], 5.44 z-score; in assay [7], 7.66 z-score; in assay [4], 5.92 z-score; in assay [5] it was 5.84 z-score; in assay [6], 6.48 z-score.

“CCGATTAACATCAAAATTCCCGATGATGTTAATCGGGTCTTGATTCGCTTGACGCTGCTG”: the binding signal in assay [1] worked out at 4.37 z-score; in assay [2] it was 6.05 z-score; in assay [7], 4.55 z-score; in assay [4] it was 5.06 z-score; in assay [5], 4.93 z-score; in assay [6], 4.38 z-score.

“CCGATTAACATCAAAAGCCCCCCTGATGTTAATCGGGTCTTGATTCGCTTGACGCTGCTG”: the binding signal in assay [1] is 5.96 z-score; in assay [2], 6 z-score; in assay [7] it was 4.6 z-score; in assay [4], 8.42 z-score; in assay [5], 6.73 z-score; in assay [6], 5.72 z-score.

For “CCGATTAACATCAGGGTTTCACCTGATGTTAATCGGGTCTTGATTCGCTTGACGCTGCTG”, the binding signal amounted to 1.51 z-score in assay [1]; 1.95 z-score in assay [2]; 1.23 z-score in assay [3]; 5.71 z-score in assay [4]; 3.71 z-score in assay [5]; 2.5 z-score in assay [6].

As to “CCGATTAACATCACGGGATTACCTGATGTTAATCGGGTCTTGATTCGCTTGACGCTGCTG”, the binding signal was 3.75 z-score in assay [1]; 1.79 z-score in assay [2]; 2.51 z-score in assay [3]; 5.47 z-score in assay [4]; 4.66 z-score in assay [5]; 1.16 z-score in assay [6].

Consider “CCGATTAACATCAGGGAAGGCCCTGATGTTAATCGGGTCTTGATTCGCTTGACGCTGCTG”, for which the binding signal in assay [1] turned out to be 4.52 z-score; in assay [2], 4.31 z-score; in assay [3], 1.93 z-score; in assay [4] it was 8.94 z-score; in assay [5] it was 6.45 z-score; in assay [6] it was 2.96 z-score.
